Source: PubChem BioAssay (several laboratories)
GRK2 inh: blocks RNA aptamer binding to human GRK2; bead flow cytometry, FAM-aptamer displacement from GRK2; inhibition of aptamer binding, % at 10 µM; actives 0.59% (n = 330,000);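 active = inhibition of aptamer binding above 40%, roughly 3 SD of noise, on plates passing a quality check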;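 note: median bead fluorescence of bound FAM aptamer so fluorescent compounds give negative values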
Target sequence (P25098 whole entry, looked up): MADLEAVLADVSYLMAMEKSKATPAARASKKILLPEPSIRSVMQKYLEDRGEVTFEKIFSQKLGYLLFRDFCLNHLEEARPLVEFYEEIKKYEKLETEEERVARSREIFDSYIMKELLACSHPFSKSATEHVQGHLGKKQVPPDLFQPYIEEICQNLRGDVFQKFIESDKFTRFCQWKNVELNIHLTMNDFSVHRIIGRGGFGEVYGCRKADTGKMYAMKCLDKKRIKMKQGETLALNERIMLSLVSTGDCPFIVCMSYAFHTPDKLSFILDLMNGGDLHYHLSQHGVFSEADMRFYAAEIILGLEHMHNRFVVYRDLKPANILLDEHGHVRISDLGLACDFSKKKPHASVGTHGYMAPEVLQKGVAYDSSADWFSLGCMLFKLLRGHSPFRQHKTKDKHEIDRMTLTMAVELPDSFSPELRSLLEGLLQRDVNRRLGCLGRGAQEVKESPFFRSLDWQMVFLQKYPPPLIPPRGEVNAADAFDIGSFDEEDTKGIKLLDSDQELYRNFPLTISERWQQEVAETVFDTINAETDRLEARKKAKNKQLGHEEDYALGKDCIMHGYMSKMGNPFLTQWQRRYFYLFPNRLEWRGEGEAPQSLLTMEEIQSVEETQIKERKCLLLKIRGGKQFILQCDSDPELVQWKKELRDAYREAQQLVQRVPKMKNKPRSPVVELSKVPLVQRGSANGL
Efflux pump mplx: antifungal efflux pump inhibition, Nile Red retention. AID 485275. S. cerevisiae Candida pump triplex. inhibition, % at 10 µM. actives 0.44% (n = 330,000);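 active = plate passing quality check with inhibition over a set limit, or well fluorescence over plate mean plus 4 SD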;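 note: Nile Red retained in pooled yeast measured as flow cytometry median fluorescence; higher means more Nile Red kept so more efflux inhibition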
ATG4B inhibitor: blocks human ATG4B protease cleavage of LC3 substrate | inhibition, % at 8.33 µM | actives 0.51% (n = 340,000) | ATG4B cleavage of LC3-PLA2, NBD-HPC fluorescence, 1 h | Q9Y4P1 | AID 504462; in the data active = inhibition above about 40%
Yeast superoxide: yeast age-related superoxide inhibition as caloric restriction mimetic | superoxide response (% of plate mean), % at 10 µM | actives 0.18% (n = 330,000) | S. cerevisiae aged cells, superoxide DHE fluorescence; hits give low values;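 active = superoxide response under a set limit, about three screen SD below normal, cut at about 65% in these data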;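 note: yeast aged for seven days with compound at 30 °C before DHE staining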
Cmpd fluor yeast: compound fluorescence in yeast efflux pump counter-screen; shares compounds with Efflux pump mplx; S. cerevisiae AD/pABC3, flow cytometry; fluorescence ratio to DMSO, % at 10 µM; actives 4% (n = 1,700); AID 588517;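 active = fluorescence ratio to DMSO above its plate's cutoff, the plate mean ratio plus 5 SD, cut at about 210% in these data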;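 note: unstained yeast with no Nile Red so the signal is compound autofluorescence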
CaMdr1 efflux inh: Candida Mdr1 efflux pump inhibition; shares compounds with Efflux pump mplx; S. cerevisiae AD/CaMDR1, Nile Red efflux, flow cytometry; inhibition, % at 10 µM; actives 1% (n = 1,700); AID 588518; in the data active = inhibition above about 26%;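 note: higher means more Nile Red retained so more efflux inhibition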
Cdr2 pump inh: inhibitors of Candida albicans Cdr2 efflux pump | shares compounds with Efflux pump mplx | Nile Red retention ratio vs DMSO, % at 10 µM | AID 588520 | actives 4% (n = 1,700) | S. cerevisiae AD/CaCDR2, Nile Red retention, flow cytometry; in the data active = Nile Red retention ratio vs DMSO above about 190%;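 note: higher ratio means more blocking of Cdr2 efflux of the dye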
Cdr1 pump inh: inhibitors of Candida albicans Cdr1 efflux pump; shares compounds with Efflux pump mplx; S. cerevisiae AD/CaCDR1, Nile Red efflux, flow cytometry; inhibition, % at 10 µM; actives 1% (n = 1,700);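 active = inhibition above the screen-wide mean plus twice its standard deviation, cut at about 32% in these data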
Numbers stand for hits; . = inactive; / = not tested or not shown. A selection: hits, their analogues and other compounds. The true share with any hit is near 1.6%.

SMILES	GRK2 inh	Efflux pump mplx	ATG4B inhibitor	Yeast superoxide	Cmpd fluor yeast	CaMdr1 efflux inh	Cdr2 pump inh	Cdr1 pump inh
COCOc1ccc(/C=C/C(=O)c2c(OCOC)cc(OCOC)c(CC=C(C)C)c2O)cc1OCOC	.	.	.	.	/	/	/	/
C[C@@H]1CC[C@@]23COC(=O)C2=CCC[C@@H]3[C@@]1(C)CC/C(=C/CO)CO	.	.	.	.	/	/	/	/
CCOc1ccc(N(CC(=O)NC2CCCCC2)C(=O)CCC(=O)Nc2ccccn2)cc1	.	.	.	.	/	/	/	/
COc1ccc(CCOC(=O)c2ccc(N)c([N+](=O)[O-])c2)cc1	.	6.6	.	.	.	.	/	.
CCC(Cc1ccccc1)NC(=O)c1ccc2nc(N3CCOCC3)sc2c1 (configuration not stated)	.	2.1	.	.	.	.	.	.
Cc1ccccc1C(=O)Nc1nnc(SC(C)C)s1	.	.	.	.	/	/	/	/
CCOc1ccc(CCNC(=O)C2CCN(c3nnc(-n4cccc4)s3)CC2)cc1	.	.	.	.	/	/	/	/
CCNc1nc(NCC)n2c(SCC(=O)Nc3ccccc3F)nnc2n1	.	.	.	.	/	/	/	/
NC(=S)NNC(=O)[C@@H]1CCCC[C@@H]1C(=O)O	.	15.2	.	.	.	.	.	.
CCOC(=O)C1CCCN(S(=O)(=O)c2ccc(Cl)nc2)C1 (configuration not stated)	.	.	.	.	/	/	/	/
COc1ccc(S(=O)(=O)N2CCCCC2)cc1NC(=O)c1ccc(CS(C)(=O)=O)cc1	.	1.1	.	.	.	.	.	.
Cc1cc([N+](=O)[O-])nn1CCCC(=O)Nc1ccc2c(c1)OCO2	.	.	.	.	/	/	/	/
N#C/C(=C\c1ccco1)c1nc2ccccc2s1	.	.	.	.	.	.	.	.
COc1ccc(C(=O)C2CCN(C(=S)Nc3ccc(F)cc3)CC2)cc1	.	.	.	.	/	/	/	/
COc1ccc(NC(=O)c2ccc(S(=O)(=O)N3CCCC3)cc2)cc1OC	.	.	.	.	/	/	/	/
Cc1ccccc1S(=O)(=O)Nc1ncnc2scc(-c3ccccc3)c12	.	11	.	.	.	.	.	.
Cc1ccc(-n2c(=O)c3ccccc3n(CC(=O)NCc3ccco3)c2=O)cc1	.	.	.	.	/	/	/	/
Cc1cc(C)c2nc(-n3nc(C)cc3N)cc(C)c2c1	.	2.0	.	.	.	.	.	.
COc1cccc(CN2CCN(Cc3cccn3-c3cccnc3)CC2CCO)c1 (configuration not stated)	.	.	.	.	/	/	/	/
O=C1c2cccc3c([N+](=O)[O-])ccc(c23)C(=O)N1c1ccccn1	.	0.7	.	.	.	.	.	.
COc1cc(/C=C2\SC(=S)N(Nc3ncc(C(F)(F)F)cc3Cl)C2=O)ccc1O	.	.	.	.	478.4	.	.	.
COC(=O)c1ccc(-c2ccc(Cl)cc2)nc1C	.	.	.	.	/	/	/	/
CC(C)CCNC(=O)NC(=O)CSc1nnc(COc2ccccc2Cl)o1	.	.	.	.	/	/	/	/
COc1ccc(OC)c(S(=O)(=O)N2CCCC2C(=O)NC(C)c2ccccc2)c1 (configuration not stated)	.	.	.	.	/	/	/	/
O=C(NC(Cc1ccccc1)C(=O)O)c1ccccc1 (configuration not stated)	.	.	.	.	/	/	/	/
SMILES	GRK2 inh	Efflux pump mplx	ATG4B inhibitor	Yeast superoxide	Cmpd fluor yeast	CaMdr1 efflux inh	Cdr2 pump inh	Cdr1 pump inh
C=CCCCCCCCCC(=O)NNC1CC(=O)N(c2ccccc2)C1=O (configuration not stated)	.	.	.	.	/	/	/	/
Oc1ccc(Cl)cc1C=Nc1ccc2c3c(cccc13)CC2	.	4.4	.	.	.	.	.	.
CC(C)(C)C1CCC(C(=O)OCC(=O)c2ccc[nH]2)CC1 (configuration not stated)	.	.	.	.	/	/	/	/
Cc1ccc(CN(Cc2cccnc2)C(=O)CN2C(=O)COc3ccccc32)o1	.	5.9	.	.	.	.	.	.
O=C(/C=C/c1ccc2c(c1)OCO2)NCCCN1CCOCC1	.	11	.	.	.	.	.	.
COc1ccc(-c2sc3cc(OC)ccc3c2-c2ccc(OCCN3CCOCC3)cc2)cc1	.	.	.	.	.	.	.	.
CCN(C(=S)NC(=O)CCc1ccccc1)c1ccccc1	.	.	.	.	/	/	/	/
N#C/C(=C\c1ccc(O)c([N+](=O)[O-])c1)c1nc2ccccc2s1	/	/	.	/	/	/	/	/
CC1CC(C)CN(S(=O)(=O)c2cc(C(=O)O)c(Cl)s2)C1 (configuration not stated)	/	9.7	.	.	.	.	.	.
O=[N+]([O-])c1ccc(N2CCCC2)nc1	.	.	.	.	/	/	/	/
COc1ccc(CCNC(=O)c2ccc3c(=O)n4c(nc3c2)CCC4)cc1OC	/	/	.	/	/	/	/	/
CC(=O)Nc1ccc(S(=O)(=O)Nc2nc3ccccc3nc2Nc2cccc(O)c2)cc1	.	.	.	.	/	/	/	/
CCN(Cc1ccccc1)C(c1ccncc1)c1nnnn1C(C)(C)C (configuration not stated)	.	0.4	.	.	.	.	.	.
O=C(c1cc2c(ccc3ccccc32)o1)N1CCN(c2ncc(C(F)(F)F)cc2Cl)CC1	.	51.7	.	.	.	.	.	.
O=C(O)c1ccccc1C(=O)Nc1ccc(Oc2cccc3ccccc23)cc1	/	/	.	/	/	/	/	/
Nc1nnc(SCC(=O)NNC(=O)c2ccc(Cl)cc2)s1	.	93.4	.	.	.	.	.	.
Cc1cccc(/C=C/c2onc(C)c2S(=O)(=O)N2CCC(C(=O)N3CCC(C)CC3)CC2)c1	.	.	.	.	/	/	/	/
O=C1C=CC(=O)N1c1cccc(-c2ccccc2)c1	.	2.6	.	.	.	.	.	.
S=c1[nH]nc(-c2cccnc2)n1/N=C/c1ccc(Br)s1	.	8.0	.	.	.	.	.	.
O=C(CN1CCN(c2ccccn2)CC1)Nc1cccc(S(=O)(=O)N2CCCC2)c1	.	.	.	.	/	/	/	/
CCN(CC)CCn1c(N)cc(=O)[nH]c1=O	.	.	.	.	/	/	/	/
CC1CCCCC1NC(=O)CCCn1c(=S)[nH]c2ccsc2c1=O (configuration not stated)	.	.	.	.	/	/	/	/
Cc1cc(C(=O)O)n(C(C)(C)C)n1	.	2.0	.	.	.	.	.	.
